PP1 inh: PP1-alpha phosphatase inhibitors, primary screen, counter-screen for PP5 inhibitor project, biochemical, fluorescence, OMFP substrate, single point | inhibition, % at 6.7 µM | AID 2235, 2010 | Serine/threonine-protein phosphatase PP1-alpha catalytic subunit (Homo sapiens), P62136 | purified PP1alpha | 320,000 tested, 0.9% active;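 active means inhibition above the mean inhibition of all tested compounds plus 3 SD, computed separately for each screening campaign, cut at about 15% in these data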
Target sequence (P62136 whole entry, looked up): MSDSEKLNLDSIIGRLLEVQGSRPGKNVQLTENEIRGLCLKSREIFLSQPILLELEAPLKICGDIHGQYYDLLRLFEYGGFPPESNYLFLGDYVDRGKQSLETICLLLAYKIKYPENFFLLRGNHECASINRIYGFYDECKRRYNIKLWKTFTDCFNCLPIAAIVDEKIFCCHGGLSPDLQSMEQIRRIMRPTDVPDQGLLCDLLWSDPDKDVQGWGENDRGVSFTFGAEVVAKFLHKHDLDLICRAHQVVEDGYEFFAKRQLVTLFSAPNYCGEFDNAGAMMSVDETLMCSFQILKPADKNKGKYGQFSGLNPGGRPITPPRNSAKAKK
Exocytosis inh: LAMP-1 surface exposure blockers, TALL-104 cells – cell-based, flow cytometry, MLPCN library, primary screen. 360,000 tested, 0.66% active. inhibition, % at 10 µM. TALL-104 LAMP-1 surface exposure; cells stimulated with thapsigargin and PMA. AID 651702, 2012;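 active means inhibition above about 55%, limit read from the data; inconclusive means no clear call, values can overlap the other calls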
GRK2 inh: compounds blocking aptamer binding on GRK2 – biochemical, human GRK2, bead flow cytometry, HTS, primary screen. FAM-aptamer displacement from GRK2. inhibition of aptamer binding, % at 10 µM. 330,000 tested, 0.59% active. AID 488847, 2010;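 active means inhibition of aptamer binding above 40%, roughly 3 SD of noise, on plates passing a quality check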;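 further: median bead fluorescence of bound FAM aptamer so fluorescent compounds give negative values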
Beta2AR agonist: beta2AR agonists driving receptor internalization, primary screen, cell-based, FAP fluorogen, flow cytometry. Beta-2 adrenergic receptor (Homo sapiens), P07550. Am2.2-beta2AR cells. response, % (test concentration not listed). 340,000 tested, 0.43% active;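 active means response above a set limit, near 3 SD of response in nonfluorescent compounds, cut at about 42% in these data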
NadD inh: inhibitors of S. aureus NadD, primary screen, biochemical, colorimetric, uHTS; purified NadD enzyme, colorimetric absorbance read-out; inhibition, % at 20 µM; 360,000 tested, 0.78% active; AID 602399, 2012; in the data active means inhibition above about 26%
Beta2AR ag CP1: beta2AR agonists via receptor internalization, confirmation, cell-based, FAP fluorogen, flow cytometry, single point, cherry pick 1; percent response (surface receptor), % at 10 µM; 1,100 tested, 25% active; shares compounds with Beta2AR agonist; Am2.2-beta2AR cells, FAP surface receptor; hits give low values;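 active means surface receptor percent response at or below 58%, roughly 3 SD from nonfluorescent compounds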
FAP fluor counter: fluorescence artifact in beta-2AR agonist FAP counterscreen; shares compounds with Beta2AR agonist; Am2.2 cells, FAP fluorogen flow cytometry; hits give low values; calls only at 10 µM; 1,100 tested, under 10 active;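 active means percent response below a set limit in fluorescence channel 1 and below 50% in channel 8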
The depositor's hits bear a star; i = inactive; u = inconclusive; x = no result given; + = active, no number; ! = not active in a repeat. Rows were chosen to be rich in hits. Some 2.9% of all compounds tested hit in one or more screens of this group.

SMILES | PP1 inh | Exocytosis inh | GRK2 inh | Beta2AR agonist | NadD inh | Beta2AR ag CP1 | FAP fluor counter
CCn1nnc(NC(=S)NC(=O)c2ccc(-c3cccc(Cl)c3)o2)n1 | -1.5 | 0.1 | 0.0 | -4.3 | 8.0 | 147.7 | i
CCOc1ccc2nc(SCCNS(=O)(=O)c3ccccc3)sc2c1 | 0.9 | -0.2 | 4.0 | 60.5* | -1.1 | 102.2 | i
Cc1ccc(C2C(C(=O)c3cc4ccccc4o3)=C(O)C(=O)N2CCN2CCOCC2)cc1 (centres undefined) | 14.1 | 1.8 | 4.0 | 20.6 | 6.7 | x | x
CCCCN(CCCC)c1nc(OC)nc(-n2nnc(C(C)=O)c2C)n1 | 0.6 | -1.4 | 2.0 | 73.5* | -0.3 | 25.0* | i
Cn1cc(CC(=O)NCCN2CCOCC2)c2ccccc21 | -7.7 | -0.6 | 0.0 | 8.2 | -4.2 | x | x
CSc1ccc(CN2CCC(Oc3ccc(C(=O)N4CCCC4)cc3)CC2)cc1 | -2.1 | -8.0 | 3.0 | 51.1* | 0.2 | 70.3 | i
C[C@H]1CN([C@@H](C)CO)C(=O)c2cccc(NS(=O)(=O)c3cn(C)cn3)c2O[C@H]1CN(C)S(C)(=O)=O | x | -4.8 | 1.0 | -4.5 | 0.2 | x | x
N=c1n(CC(=O)c2ccc([N+](=O)[O-])cc2)c2ccccc2n1Cc1ccccc1Cl | -4.5 | -9.8 | 0.0 | 93.5* | 9.8 | 24.4* | +
Cc1ccccc1CN1CCN(C(C)C(=O)NNC(=O)c2ccc(F)cc2)CC1 (centres undefined) | -4.3 | 0.4 | 0.0 | -6.7 | 1.0 | x | x
O=[N+]([O-])c1cnc(Sc2ccncn2)s1 | -0.4 | 61.4* | 0.0 | 91.8* | 1.2 | 15.8* | i
Fc1ccc(-c2nn(-c3ccccc3)cc2CNCc2ccccc2)cc1 | 4.5 | 36.8 | 0.0 | 44.2* | 1.3 | 91.0 | i
COc1cc(/C=N/n2cnnc2)ccc1OCCOc1ccccc1 | 2.3 | -2.3 | 1.0 | -2.6 | -1.6 | x | x
Cc1ccc2ccccc2c1C(O)c1ncc(-c2ccc(F)cc2)[nH]1 (centres undefined) | x | 0.3 | x | x | -0.9 | x | x
CCc1cc(CC)c(/C=N/NC(N)=O)c(CC)c1/C=N/NC(N)=O | -1.1 | -1.1 | 0.0 | -0.8 | -1.7 | x | x
COc1ccc(-c2nc3ccccn3c2NCc2ccc3c(c2)OCO3)cc1 | -1.2 | 2.6 | 0.0 | -4.0 | 0.8 | x | x
N#CC1=C(S)N(c2ccc(F)cc2)C(c2ccco2)NC1=O (centres undefined) | -0.1 | 5.6 | 0.0 | -4.2 | 6.3 | x | x
C/C(=N\NC(=O)c1cccc(F)c1)c1ccc(NC(=O)Cc2ccccc2)cc1 | x | 0.1 | 0.0 | -8.0 | -6.6 | x | x
C=CCn1cc(C(=O)OCC)c(=O)c2cc(F)c(F)cc21 | -6.2 | 3.1 | 3.0 | -3.9 | 6.9 | x | x
Cc1ccc(C(=O)Nc2ccc(O)cc2C(=O)O)cc1C | -1.0 | -0.9 | 0.0 | 14.0 | -2.4 | 107.4 | i
COc1c(Br)cc(Br)cc1/C=N/NC(=O)c1cccnc1 | x | -0.7 | 0.0 | -8.1 | -5.1 | x | x
CCc1ccc(CN2CCC(Oc3ccc(C(=O)N4CCCC4)cc3)CC2)cc1 | -0.7 | -1.0 | 26.0 | 82.0* | -5.6 | 9.0* | i
COc1ccc(S(=O)(=O)N(C)CC(=O)N2CCN(c3ccccc3)CC2)cc1 | -0.6 | -5.1 | 1.0 | -15.1 | -7.6 | 124.0 | i
CCOc1ccc(S(=O)(=O)N(CC)CC(=O)N2CCOCC2)cc1C | -0.4 | 7.5 | 2.0 | -3.8 | 2.8 | x | x
COc1ccc(CC(=O)NNC(=O)c2cc(C)oc2C)cc1OC | -6.1 | -0.3 | 1.0 | -6.9 | 0.4 | x | x
COc1nnc(-c2ccc(C(=O)N3C[C@@H]4C[C@H](C3)c3cccc(=O)n3C4)cc2)c2ccccc12 | x | -0.7 | x | 4.4 | -4.3 | x | x
SMILES | PP1 inh | Exocytosis inh | GRK2 inh | Beta2AR agonist | NadD inh | Beta2AR ag CP1 | FAP fluor counter
CN(Cc1ccc(F)cc1)C(=O)c1cccc(OCc2ccccc2)c1 | 3.4 | 48.6 | 1.0 | -6.8 | -6.3 | x | x
COc1ccc(C2/C=C\CN(C(=O)c3ccccc3)CC(=O)N2Cc2ccc(F)cc2)cc1 (centres undefined) | x | 8.7 | 12.0 | -8.5 | -2.7 | 78.2 | i
Cc1cc(N/N=C/c2cccc(F)c2)nc(NCc2ccccc2)n1 | 9.0 | 42.4 | 2.0 | 2.2 | -6.5 | x | x
COc1ccc(N2CCN(C(=O)CN(c3ccccc3)S(=O)(=O)c3ccc(OC)cc3)CC2)cc1 | 0.5 | 16.7 | 2.0 | 0.4 | -3.4 | x | x
COc1ccc(S(=O)(=O)N(C)CC(=O)N2CCN(c3ccc(F)cc3)CC2)cc1OC | -4.4 | -1.0 | 1.0 | 1.9 | -2.2 | 5.1*! | i
COc1ccccc1N1CCN(C(=O)CN(C)S(=O)(=O)c2ccc(C)cc2)CC1 | x | -7.6 | x | x | -4.2 | 46.7* | i
COCCNc1nc(Nc2ccc(Cl)cc2F)c2sccc2n1 | x | 1.9 | x | x | -14.0 | x | x
O=C(CN1CCOCC1)N1CCN(c2nnc(-c3ccccc3)c3ccccc23)CC1 | -2.7 | 1.6 | 0.0 | 68.6* | 4.1 | 58.8 | i
CCOC(=O)N1CCN(c2nnc(-c3ccc(C)cc3)c3ccccc23)CC1 | -1.6 | 25.7 | 1.0 | 44.9* | -3.7 | 33.4* | i
COc1cccc(NC(=S)N2CCN(Cc3ccccc3)CC2)c1 | 1.1 | 4.6 | 1.0 | -0.6 | 2.7 | x | x
O=C(NCCNc1ccc([N+](=O)[O-])cc1)c1ccccc1Br | -1.4 | -2.8 | 1.0 | 46.1* | 3.0 | 105.0 | i
CC(OC(=O)Cc1c[nH]c2ccccc12)C(=O)Nc1ccccc1F (centres undefined) | -6.3 | -0.2 | 0.0 | 4.0 | 2.9 | x | x
Cc1ccc(NC(=O)CN2C(=O)/C(=C3\SC(=S)N(C4CCS(=O)(=O)C4)C3=O)c3ccccc32)cc1 (centres undefined) | x | 1.2 | x | 48.8* | 20.9 | 82.7 | i
CCc1cc(C(=O)N2CCCC(CCC(=O)NCc3cccc(OC)c3)C2)no1 (centres undefined) | -2.3 | -0.4 | 4.0 | -6.2 | 4.4 | x | x
Cn1c(SCCN2CCCCC2)nnc1-c1ccccc1Br | 12.9 | -0.7 | 3.0 | -2.4 | -1.8 | x | x
CC(C)(C)c1ccc(-n2nc(C#N)c(Cl)cc2=O)cc1 | x | 47.3 | x | 52.3* | -3.4 | 21.9* | +
CCOC(=O)C1CCN(S(=O)(=O)c2ccc3c(c2)N(C(C)=O)CC(C)S3)CC1 (centres undefined) | -5.4 | -10.7 | 6.0 | 49.7* | 1.7 | 78.1 | i
COc1ccc(C(=O)NCCn2ccc3ccccc32)cc1OC | 0.7 | -0.6 | 6.0 | 45.1* | -2.3 | 97.5 | i
O=C(OCC(=O)c1ccc(Cl)s1)c1ccc(CO)cc1 | -3.5 | -5.4 | 2.0 | -1.1 | -4.6 | x | x

Source: PubChem
